Test results taken from PubChem BioAssay (Tox21).
A number with no mark means an inactive call. Inconclusive results are not listed. Where a call stands in place of a potency, no number is given. Calls of active or inactive are those of the source. Unless noted, the call rests on the fitted dose curve; in most records, active means well fitted curve in the direction sought with a large enough effect in the repeat runs; inconclusive means weak or mixed curves; inactive means no such curve, though single readings can be large; an effect the other way counts as inactive or inconclusive.

Key:
[1] = qHTS assay to identify small molecule antagonists of the estrogen related receptor (ERR) signaling pathway from Tox21 library - cell viability counter screen (AID 1224834); further: nearly all actives have a fitted effect of over 30% in size
In short: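 ERR cells, 2,000/well; 6 h settle at 37 C/5% CO2; pin-tool compound transfer in DMSO; 17.5 h at 37 C; CellTiter-Fluor, 30 min; fluorescence intensity.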

[2] = biological target: Luciferin 4-monooxygenase (Photinus pyralis) (UniProt P08659); experiment: qHTS assay to identify small molecule inhibitors of firefly luciferase (AID 1224835); further: nearly all actives have a fitted effect of over 25% in size; further: potency means the concentration at half of the fitted maximal effect
Luciferin 4-monooxygenase (Photinus pyralis), sequence (P08659 whole entry, looked up): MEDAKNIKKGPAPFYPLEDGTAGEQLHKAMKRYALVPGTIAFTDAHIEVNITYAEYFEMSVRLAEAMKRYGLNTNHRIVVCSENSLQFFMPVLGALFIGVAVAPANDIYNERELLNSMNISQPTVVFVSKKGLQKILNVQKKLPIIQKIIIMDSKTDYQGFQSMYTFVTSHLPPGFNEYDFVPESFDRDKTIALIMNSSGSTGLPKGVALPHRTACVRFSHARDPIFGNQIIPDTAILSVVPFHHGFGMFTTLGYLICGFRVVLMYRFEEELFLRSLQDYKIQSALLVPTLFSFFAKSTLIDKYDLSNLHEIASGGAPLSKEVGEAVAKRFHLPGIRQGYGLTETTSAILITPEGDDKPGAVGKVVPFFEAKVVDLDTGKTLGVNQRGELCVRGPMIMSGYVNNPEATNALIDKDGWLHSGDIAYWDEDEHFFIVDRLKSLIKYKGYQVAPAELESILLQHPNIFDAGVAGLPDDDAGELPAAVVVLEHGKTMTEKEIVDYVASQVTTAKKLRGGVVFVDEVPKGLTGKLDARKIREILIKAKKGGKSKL
In short: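 Quantitative HTS format; KM concentrations of both substrates. Purified P. pyralis FLuc activity quantified from luminescence images.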

[3] = qHTS assay to identify small molecule agonists of the constitutive androstane receptor (CAR) signaling pathway - cell viability counter screen (AID 1224836); further: nearly all actives have a fitted effect of over 45% in size
In short: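 Compound titrations (15 concentrations) went onto HepG2-CYP2B6-hCAR cells 4 h after seeding, alongside PK11195 at a final 0.75 uM; a 23 h, 37 C/5% CO2 incubation preceded CellTiter-Fluor viability measurement.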

[4] = qHTS assay to identify small molecule antagonists of the constitutive androstane receptor (CAR) signaling pathway - cell viability counter screen (AID 1224837); further: nearly all actives have a fitted effect of over 45% in size
In short: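 Viability was measured with CellTiter-Fluor in a HepG2 line carrying stably transfected hCAR and a CYP2B6-2.2kb construct. Cells were exposed for 23 hr at 37 C to 15 compound concentrations with 50 nM CITCO as agonist.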

[5] = biological target: Nuclear receptor subfamily 1 group I member 3 (Homo sapiens) (UniProt Q14994); experiment: qHTS assay to identify small molecule antagonists of the constitutive androstane receptor (CAR) signaling pathway (AID 1224838);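 further: HepG2 cells stably expressing hCAR with CYP2B6 luciferase reporter stimulated by CITCO; nearly all actives have a fitted effect of over 40% in size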
Nuclear receptor subfamily 1 group I member 3 (Homo sapiens), sequence (Q14994 whole entry, looked up): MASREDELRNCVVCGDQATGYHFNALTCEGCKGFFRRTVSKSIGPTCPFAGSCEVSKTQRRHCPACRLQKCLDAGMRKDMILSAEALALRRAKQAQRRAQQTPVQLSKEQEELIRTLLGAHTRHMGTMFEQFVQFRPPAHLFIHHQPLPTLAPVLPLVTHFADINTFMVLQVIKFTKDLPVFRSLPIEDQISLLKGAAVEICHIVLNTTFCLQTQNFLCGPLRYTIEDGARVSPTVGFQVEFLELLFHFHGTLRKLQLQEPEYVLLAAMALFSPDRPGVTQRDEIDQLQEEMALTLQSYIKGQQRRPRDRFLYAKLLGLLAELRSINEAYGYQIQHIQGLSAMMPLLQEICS
In short: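 Antagonist mode used CITCO at a final 50 nM to activate CAR in human hepatoma HepG2 cells carrying stable hCAR and a 2.2 kb CYP2B6 promoter-luciferase construct. Compounds were tested at 15 concentrations over 24 h, with luminescence as the end point.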

[6] = biological target: Nuclear receptor subfamily 1 group I member 3 (Homo sapiens) (UniProt Q14994); experiment: qHTS assay to identify small molecule agonists of the constitutive androstane receptor (CAR) signaling pathway (AID 1224839); further: nearly all actives have a fitted effect of over 15% in size
In short: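 In this screen, CAR-driven CYP2B6 promoter activity is measured by luminescence in HepG2-CYP2B6-hCAR cells after 24 h with test compounds and 0.75 uM PK11195 (final concentration).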

[7] = qHTS assay to identify small molecule antagonists of the estrogen related receptor signaling pathway with the pleiotropic PPARgamma coactivator (PGC) from Tox21 10K library - cell viability counter screen (AID 1224840; active means well fitted cell-killing curve with a large enough effect in the repeat runs, not every such curve was filed as active; further: nearly all actives have a fitted effect of over 40% in size)
In short: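 Multiplexed viability counter screen in the PGC/ERR cell line: cells treated with DMSO-dissolved compounds for 17.5 hours at 37 C, then viability measured as CellTiter-Fluor fluorescence.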

[8] = qHTS assay to identify small molecule agonists of H2AX (AID 1224845; active means well fitted activation curve with a large enough effect in the signal ratio in the repeat runs, not every such curve was filed as active; the % refers to the signal ratio)
In short: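 Wild-type CHO-K1 cells plated overnight, then exposed 3 hr at 37C to compounds at 15 concentrations (0.76% DMSO). Lysed, then HTRF anti-pH2AX(S139)-cryptate/anti-H2AX-d2 detection after 24 hr at room temperature; emissions 665 and 620 nm.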

[9] = qHTS assay to identify small molecule agonists of the hypoxia (HIF-1) signaling pathway (AID 1224846; active means well fitted activation curve with a large enough effect in the signal ratio in the repeat runs, not every such curve was filed as active; the % refers to the signal ratio)
In short: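 Compounds from the Tox21 10K library, dissolved in DMSO, are tested for induction of a hypoxia response element–controlled beta-lactamase reporter in ME-180 cells. Exposure lasts 17 hrs at 37C after a 5 hr settling period, followed by CCF4-AM FRET substrate.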

[10] = qHTS assay to identify small molecule agonists of H2AX - cell viability counter screen (AID 1224847; calls by dose curve; further: top concentration of the series differs between compounds; nearly all actives have a fitted effect of over 30% in size)
In short: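 Read-out: CellTiter-Glo luminescence, 30 min RT. Cells: wild-type CHO-K1, 1000/well, 10% FBS, plated overnight at 37C. Treatment: 15 concentrations, 3 hr, 37C, 0.76% DMSO.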

[11] = qHTS RealTime-Glo MT Cell Viability Assay in HepG2 cells - 24 hour (AID 1224867); further: nearly all actives have a fitted effect of over 50% in size
In short: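 qHTS, HepG2, 600 cells/well, RealTime-Glo (NanoLuc + prosubstrate) added with cells; 5 h preincubation; DMSO compound addition; 37 C; luminescence at 0/8/16/24/32/40 h.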

[12] = qHTS RealTime-Glo MT Cell Viability Assay in HEK293 cells - 32 hour (AID 1224868); further: top concentration of the series differs between compounds; nearly all actives have a fitted effect of over 50% in size
In short: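 Assay medium contained NanoLuc luciferase plus cell-permeant prosubstrate, added with HEK293 cells at 600 cells/well. After 5 h at 37 C/5% CO2 compounds were added; plates stayed at 37 C for 40 h with serial luminescence reads.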

[13] = A CellTox Green Cytotoxicity Assay to monitor cytotoxicity in HEK293 cells - 0 hour (AID 1224869); further: nearly all actives have a fitted effect of over 50% in size
In short: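 Cells (HEK293, 600/well) and dye reagent are dispensed together. After 5 h at 37 C, 23 nL compound is pinned in. Plates stay at 37 C for 40 h with fluorescence read at 0h, 8h, 16h, 24h, 32h and 40h.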

[14] = biological target: Thyrotropin receptor (Homo sapiens) (UniProt P16473); experiment: qHTS assay to identify small molecule agonists of the thyroid stimulating hormone receptor (TSHR) signaling pathway (AID 1224843; calls by dose curve; further: nearly all actives have a fitted effect of over 45% in size)
Thyrotropin receptor (Homo sapiens), sequence (P16473 whole entry, looked up): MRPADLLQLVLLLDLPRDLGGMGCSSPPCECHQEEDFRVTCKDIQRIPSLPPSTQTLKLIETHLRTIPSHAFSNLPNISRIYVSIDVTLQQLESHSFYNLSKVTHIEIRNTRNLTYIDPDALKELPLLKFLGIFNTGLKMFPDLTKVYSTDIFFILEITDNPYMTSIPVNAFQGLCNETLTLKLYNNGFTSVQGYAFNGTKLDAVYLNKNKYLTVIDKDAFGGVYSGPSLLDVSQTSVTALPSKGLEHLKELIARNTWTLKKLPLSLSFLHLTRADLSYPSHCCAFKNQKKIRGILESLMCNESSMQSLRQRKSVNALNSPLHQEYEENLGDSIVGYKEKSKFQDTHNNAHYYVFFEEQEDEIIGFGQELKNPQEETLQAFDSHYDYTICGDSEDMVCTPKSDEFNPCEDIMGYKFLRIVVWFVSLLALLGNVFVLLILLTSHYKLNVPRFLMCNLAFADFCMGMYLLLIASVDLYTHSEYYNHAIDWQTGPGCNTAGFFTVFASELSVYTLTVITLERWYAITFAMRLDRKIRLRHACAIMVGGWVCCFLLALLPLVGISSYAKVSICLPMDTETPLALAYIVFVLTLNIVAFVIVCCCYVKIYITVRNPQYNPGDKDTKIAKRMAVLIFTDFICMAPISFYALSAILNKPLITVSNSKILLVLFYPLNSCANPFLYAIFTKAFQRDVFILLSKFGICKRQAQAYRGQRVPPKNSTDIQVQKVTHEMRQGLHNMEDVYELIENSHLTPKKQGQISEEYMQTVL
In short: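 Using 15 concentrations per compound in triplicate, cAMP production was monitored in TSHR-HEK293 cells after 30 min compound incubation at RT; HTRF reagents followed, with fluorescence intensity recorded after 1 h.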

[15] = qHTS assay to identify small molecule antagonists of the estrogen related receptor signaling pathway with the pleiotropic PPARgamma coactivator (PGC) from Tox21 10K library (AID 1224841; call rule not given here; further: actives are mostly falling curves and most rising ones were filed inactive; nearly all actives have a fitted effect of over 50% in size)
In short: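 Steps: plate 2,000 PGC/ERR cells per well; incubate 6 h at 37 C with 5% CO2; transfer compounds from DMSO stocks by pin tool; incubate 18 h at 37 C; add One-Glo; measure luminescence 30 min later.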

[16] = qHTS assay to identify small molecule agonists of the estrogen related receptor signaling pathway with the pleiotropic PPARgamma coactivator (PGC) from Tox21 10K library (AID 1224842); further: nearly all actives have a fitted effect of over 15% in size
In short: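 PGC/ERR reporter cells (NTP line) were seeded 2,000 per well, rested 6 h at 37 C/5% CO2, then pin-dosed with compounds in DMSO for 18 h at 37 C; luciferase read by One-Glo luminescence after 30 min at room temperature.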

[17] = qHTS assay to identify small molecule agonists of the hypoxia (HIF-1) signaling pathway - cell viability counter screen (AID 1224844; calls by dose curve; further: nearly all actives have a fitted effect of over 50% in size)
In short: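 Cytotoxicity was measured in parallel with the HRE-driven beta-lactamase readout: after 17 hrs of compound exposure at 37C, HRE-bla ME-180 cells received CellTiter-Glo and luminescence was recorded 30 min later.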

[18] = qHTS assay to identify small molecule antagonists of the estrogen related receptor (ERR) signaling pathway from Tox21 library (AID 1224848); further: nearly all actives have a fitted effect of over 50% in size
In short: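 Tox21 10K compounds in DMSO tested for ERR pathway antagonism in NTP's ERR cell line; 18 h, 37 C exposure; ONE-Glo luminescence.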

[19] = qHTS assay to identify small molecule agonists of the estrogen related receptor (ERR) signaling pathway from Tox21 library (AID 1224849; calls by dose curve; further: nearly all actives have a fitted effect of over 15% in size); conditions: ERR reporter cell line, ONE-Glo luciferase, 18 h; at 92.4 µM (top of the series) unless noted
In short: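 Cells carrying the ERR reporter were plated and allowed to settle for 6 h, exposed to library compounds for 18 h at 37 C, then lysed with ONE-Glo and luminescence measured.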

| Compound | Potency [1] | Potency [2] | Potency [3] | Potency [4] | Potency [5] | Potency [6] | Potency [7] | Potency [8] | outcome [9] | Potency [10] | outcome [11] | Potency [12] | Potency [13] | Potency [14] | Potency [15] | Potency [16] | Potency [17] | Potency [18] | activity change, positive = activation [19] |
| --- | --- | --- | --- | --- | --- | --- | --- | --- | --- | --- | --- | --- | --- | --- | --- | --- | --- | --- | --- |
| CCC(CC)C(=O)O | inactive | inactive | inactive | inactive | inactive | inactive | inactive | inactive | inactive | inactive | inactive | inactive | inactive | – | – | – | – | – | – |
| C=CCCC | inactive | inactive | inactive | inactive | inactive | inactive | inactive | inactive | – | inactive | inactive | inactive | inactive | – | – | – | – | – | – |
| O=C(OCCN1CCOCC1)c1cccnc1Nc1cccc(C(F)(F)F)c1 | inactive | inactive | inactive | inactive | inactive | inactive | inactive | inactive | – | – | inactive | – | – | inactive | – | – | – | – | – |
| CCc1cnc(C(=O)O)c(C(=O)O)c1 | inactive | inactive | inactive | inactive | inactive | inactive | inactive | inactive | inactive | inactive | inactive | inactive | inactive | – | – | – | – | – | – |
| CCCCCCCCCCCCN1CCOCC1 | inactive | inactive | inactive | inactive | inactive | – | inactive | inactive | inactive | inactive | inactive | inactive | inactive | inactive | inactive | inactive | inactive | inactive | -8.24% |
| CC1(COc2ccc(CC3SC(=O)NC3=O)cc2)CCCCC1 (stereo not given) | inactive | 27.5 µM (active) | inactive | inactive | inactive | – | inactive | inactive | inactive | – | inactive | inactive | – | inactive | inactive | – | – | inactive | 7.77% [at 42.5 µM] |
| Cc1nc(C)c(C)nc1C | inactive | inactive | inactive | inactive | inactive | – | inactive | inactive | inactive | inactive | inactive | inactive | inactive | inactive | inactive | inactive | – | inactive | -0.837% |
| CC(C(=O)O)c1ccc(/C=C2\CCCCC2=O)cc1 (stereo not given) | inactive | 30.9 µM (active) | inactive | inactive | inactive | – | inactive | inactive | inactive | inactive | inactive | inactive | inactive | inactive | – | – | inactive | – | – |
| C=C[Si]1(C)O[Si](C)(C=C)O[Si](C)(C=C)O[Si](C)(C=C)O1 (stereo not given) | inactive | inactive | inactive | inactive | inactive | inactive | inactive | inactive | inactive | inactive | inactive | inactive | inactive | inactive | – | – | – | – | – |
| O=C(OCCCCCOC(=O)c1ccccc1)c1ccccc1 | inactive | inactive | inactive | inactive | inactive | – | inactive | inactive | inactive | inactive | inactive | – | inactive | – | inactive | inactive | inactive | inactive | 7.15% |
| O=C(O)c1cc(C(=O)O)cc([N+](=O)[O-])c1 | inactive | inactive | inactive | inactive | inactive | – | inactive | inactive | inactive | – | inactive | inactive | inactive | – | – | – | – | – | – |
| CCOc1ccc2c(c1)C(C)CC(C)(C)N2 (stereo not given) | inactive | 31.7 µM (active) | inactive | inactive | inactive | – | inactive | – | – | inactive | inactive | inactive | inactive | inactive | – | – | – | – | – |
| O=C(O)c1ccc2cc(O)ccc2c1 | inactive | 62.4 µM (active) | inactive | inactive | inactive | – | inactive | inactive | – | inactive | inactive | inactive | inactive | – | – | – | inactive | – | – |
